# Hit rate of the full screen: of about 68,000 compounds, about 2,700 (4%) showed an effect of 50% or more. The sample as a whole holds a higher share of strong results than the screen did.
# System: Plasmodium berghei
# Experiment: Screen against P. berghei liver stage (PbLuc), transformed with Luciferase, at 2uM
# Format: functional, HepG2
# Conditions: tested at 2 uM
row,SMILES,INHIBITION
1,COc1ccc(CNC(=O)C(NC(=O)Cc2ccccc2)C(C)C)cn1 (configuration not stated),-129.64%
2,Cn1cc(N2CCC(NC(=O)c3ccccc3F)C2=O)cn1 (configuration not stated),63.1%
3,COCCN1C[C@H]2[C@@H](C1)N(C(=O)CCc1ccccc1)CC[C@H]2OC,25.02%
4,CCS(=O)(=O)N1CCc2c(nc(C3CCCN3)nc2NC)C1 (configuration not stated),40.35%
5,CN(C)CCN1CCN(Cc2cccs2)Cc2cccnc21,31.96%
6,Cc1cc(OCC(=O)N2CCCC(c3noc(C)n3)C2)no1 (configuration not stated),6.3%
7,Fc1cccc(C2CCCCN2Cc2nc(-c3cnccn3)no2)c1 (configuration not stated),58.69%
8,CN(C(=O)c1ccc(C#N)cc1)c1nnc(C2CCOC2)s1 (configuration not stated),-7.22%
9,CCn1cc(CN2CCc3nc(N4CCOCC4)nc(O)c3CC2)cn1,7.86%
10,CCCC1CCCN(Cc2csc(-c3ncccn3)n2)CC1 (configuration not stated),33.5%
11,CC1(C)CN(CC(F)(F)F)CCN1CC(=O)NC1CC1,65.42%
12,O=C(CCc1ccc(Cl)cc1)N[C@@H]1CC[C@@H](O)[C@@H]1O,-11.3%
13,Cc1noc(C)c1CNC1CCN(c2ccccc2OC(F)F)C1 (configuration not stated),-15.77%
14,NC(=O)C(CNC(=O)Cc1ccc(F)cc1)Cc1ccc(F)cc1 (configuration not stated),-39.58%
15,COc1ccc(CC(=O)N2CCN(Cc3ccco3)C[C@@H]2C)cc1,19.69%
16,CC(NC(=O)NCc1cccnc1N(C)C)c1ccc(F)cc1 (configuration not stated),59.21%
17,COCCn1cc(C(=O)N2CCCC2c2cccc(C)c2)ccc1=O (configuration not stated),9.5%
18,COc1cccc(S(=O)(=O)NC(=O)COC2CCCCC2)c1,-1.02%
19,COc1cccc(CCC2CCCN(C(=O)c3ccccn3)C2)c1 (configuration not stated),26.74%
20,COc1ccccc1-c1ccccc1CC1(C(=O)O)CCNCC1,-18.15%
21,CNC(=O)C(C)(C)NC(=O)c1cc(COc2cccc(C(C)=O)c2)[nH]n1,-8.74%
22,Cn1c(C(F)(F)F)nn(CCNC(=O)Nc2ccccc2Cl)c1=O,64.74%
23,Cc1cc2nc(CO[C@H]3CN(C4CCCCC4)C[C@H]3F)[nH]c2cc1C,18.65%

row,SMILES,INHIBITION
1,Cc1ncccc1C(=O)Nc1cccc(C[S+](C)[O-])c1C (configuration not stated),31.58%
2,C[C@H]1C[C@@H]2CCN(C(=O)c3ccncc3)C[C@H]2O1,-15.25%
3,CCOc1ccc(S(=O)(=O)NCCc2ccc(N(C)C)cc2)cc1F,21%
4,CC=C(C)C(=O)NS(=O)(=O)c1ccc(Cl)cn1,-40.56%
5,Cc1ncccc1NC(=O)C1=NOC2(CCN(Cc3nccs3)C2)C1 (configuration not stated),16.87%
6,O=C(O)c1nnn(Cc2cccc(C(F)(F)F)c2)c1-c1ccccn1,55.25%
7,Cc1cc(NCc2cc(C)oc2C(F)(F)F)n2nc(C)cc2n1,51.77%
8,CC(C)Oc1ncnc2c1CCN(Cc1ccc(F)cc1)CC2,1.08%
9,CCc1ccc(S(=O)(=O)N2CC[C@@](O)(CCOC)[C@H](C)C2)cc1,26.74%
10,CN1CCc2cc(C(=O)N(C)C)c(NCC3CC3)nc2CC1,23.97%
11,CC(C)C(=O)NCC(=O)N(C)C1CCCN(CCc2ccccc2)C1 (configuration not stated),15.44%
12,c1cncc(O[C@H]2CC[C@H]3[C@H]2OCCN3C2CCCC2)c1,-74.01%
13,O=C(O)[C@@H]1CN(Cc2c[nH]c(CC3CCCC3)n2)C[C@H]1c1ccncc1,25.35%
14,CN1C[C@@H](NC(=O)c2cc(F)cc(F)c2)C[C@H]1C(=O)NCc1ncc[nH]1,-7.68%
15,CC(C)C(CNCc1cccc2c1OCO2)N1CCOCC1 (configuration not stated),21.72%
16,C[C@@H]1C(=O)NC[C@H]2CN(Cc3ccsc3)C[C@H]21,-66%
17,Cc1ccc(C(=O)NCc2ccc(N(C)C)cc2)cn1,8.73%
18,CC(C)(C)n1nnnc1CN(Cc1ccccc1)Cc1ccc(Cl)cc1,8.33%
19,CS(=O)(=O)N[C@@H]1CCN(Cc2cccnc2)[C@H]1Cc1ccccc1,7.26%
20,O=C1[C@@H]2CCN(Cc3ccoc3)C[C@@H]2OCCN1Cc1cccnc1,-32.67%
21,O=C(COc1coc(CN2CCCCC2)cc1=O)NCc1ccccc1,-11.78%
22,CN1CCN(C(=O)[C@H]2C[C@H]3[C@H](CCN3Cc3nccs3)O2)CC1,37.54%
23,CC(C)n1nc(Cn2cccc2)c2c1CN(Cc1ccoc1)C2,51.4%

row,SMILES,INHIBITION
1,Cc1ccc(N2CCCC(NCCCS(C)(=O)=O)C2)nn1 (configuration not stated),-15.77%
2,Cc1nc(NCC23CCCN2CCC3)cc(C2CCCNC2)n1 (configuration not stated),35.46%
3,Cc1ccccc1N1CCCN(c2ccncn2)CC1,53.45%
4,O=C(c1cccnc1O)N(Cc1ccsc1)CC1CCCO1 (configuration not stated),-85.83%
5,O=C(C1CC1)N(Cc1ccc2cc[nH]c2c1)C1CC1,11.43%
6,Cc1cc(-c2cc(C3CCOC3)c(C#N)c(N)n2)ccc1Cl (configuration not stated),21.33%
7,Cc1nc(C)n(CC2CCCN(CCOc3ccc(F)cc3)C2)n1 (configuration not stated),-23.18%
8,Cc1noc(C)c1-c1ccc(C2CCCN2C(=O)c2ccncn2)nc1 (configuration not stated),5.15%
9,Cc1ccc(CN2CCC3(CCC3NS(=O)(=O)c3ccccc3)CC2)o1 (configuration not stated),11.18%
10,c1ccc([C@@H]2CN(Cc3ccncc3)C[C@H]2c2cc[nH]n2)cc1,48.22%
11,CC1CCCCN1C(=O)COc1nc(C(C)(C)C)no1 (configuration not stated),47.04%
12,Cc1nn(C)c(Oc2ccc(Cl)cc2)c1CN1CCOC(CN)C1 (configuration not stated),48.21%
13,C1CCC(CN2Cc3nnn(CC4CC4)c3C(COCC3CC3)C2)C1 (configuration not stated),-6.19%
14,N#Cc1c(F)cccc1NCCCOCC1CCOC1 (configuration not stated),-39.57%
15,O=C(c1ccc(F)cc1)N1CCC2(CCN(Cc3ccccn3)C2=O)C1 (configuration not stated),11.6%
16,CN(C)S(=O)(=O)c1csc(C(=O)N2CCC(C(N)=O)CC2)c1,-0.24%
17,Cc1ccc(N2C(=O)N[C@@H]3CCN(C(=O)C4CC4)[C@@H]3C2=O)cc1,56.76%
18,CCOc1ccc(CN2CCCC(c3cc4ncccc4[nH]3)C2)cc1 (configuration not stated),-12.12%
19,CC(NCc1cnn(C)c1)c1ccc(OCc2nccn2C)cc1 (configuration not stated),37.18%
20,CC(NCc1ccc(-c2ccc(F)cc2)o1)c1nnc2n1CCC2 (configuration not stated),-40.26%
21,Cc1ccsc1CN1CCn2c(COc3cccnc3)cnc2C1C (configuration not stated),3.63%
22,COCCC1(CO)CCCN(Cc2ccncc2)C1 (configuration not stated),10.53%
23,CC(C)NC(=O)N1CCCC2(CCN(c3ccsc3)C2=O)C1 (configuration not stated),17.77%

row,SMILES,INHIBITION
1,NC1CCc2c(ccc(=O)n2Cc2ccncc2)C1 (configuration not stated),55.11%
2,Cc1nc(N2CCN3CCCCC3C2)nc2cc(S(C)(=O)=O)ccc12 (configuration not stated),-15.11%
3,Cc1ccc(-c2cn[nH]c2C2CCCN(c3nccc(N)n3)C2)cc1 (configuration not stated),58%
4,CC(C)C(=O)N1CC[C@H]2N(C)CC[C@@]2(C(=O)N2CCOCC2)CC1,35.34%
5,OC1(Cn2ccc3ncccc32)CCN(Cc2ccccn2)CC1,7.86%
6,COc1ccnc(N2CCN(C(=O)N3CCOCC3)CC2)n1,58.05%
7,COc1ccccc1OCCN1CCC(N2CCNC2=O)CC1,3.86%
8,O=C(c1cccnc1)N(CCO)Cc1cc(Br)ccc1F,-12.09%
9,CCn1cc(S(=O)(=O)Nc2ccc3[nH]c(C4CCC4)nc3c2)cn1,-16.18%
10,CN1CCCCC1c1ncc2c(n1)CCN(Cc1ccc(Cl)c(F)c1)C2 (configuration not stated),56.99%
11,Cc1cc(C)c(C(=O)N2CCCC(C(=O)CCc3ccccc3)C2)cn1 (configuration not stated),0.73%
12,O=C(CCc1ccsc1)Nc1ccnn1C1CCS(=O)(=O)C1 (configuration not stated),-38.89%
13,O=C(NCC1(CO)CC1)c1ccccc1C(F)(F)F,-41.99%
14,O=C(Cn1cccn1)N1CCc2[nH]nc(-c3ccc4c(c3)OCO4)c2C1,37.41%
15,CCO[C@H]1CO[C@@]2(CCCN(S(=O)(=O)c3ccccc3)C2)C1,-89.74%
16,Cc1cn(CCn2ccnc2-c2sccc2C)nn1,59.08%
17,CCn1cnnc1CNC(=O)N(C)Cc1ccc(F)c(F)c1,-2.9%
18,O=C(Nc1cnc2n1CCCC2)c1cccc(-n2cnnc2)c1,50.91%
19,c1ccc(Cn2cc3c(n2)C(COCC2CC2)OCC3)nc1 (configuration not stated),7.73%
20,O=C(CC1CC1)N[C@@H]1CN(Cc2ccoc2)C[C@@H]2CCCO[C@@H]21,35.89%
21,Cc1occc1C(=O)N1CCC2(CCCN(c3ncc(F)cn3)C2)C1 (configuration not stated),-13.37%
22,CN(Cc1noc(C2CC2)n1)C1CCN(CCS(C)(=O)=O)C1 (configuration not stated),-6.15%
23,NC(CC1CCCC1)c1ccccc1 (configuration not stated),10.24%

row,SMILES,INHIBITION
1,O=C(CN1CCOC(CNc2cccnn2)C1)NCc1ccccn1 (configuration not stated),33.12%
2,COc1ccc(C(=O)C2CCCN(c3cc(N)ncn3)C2)c(C)c1 (configuration not stated),16.32%
3,CCNc1ncc(C(=O)NCCc2csc(-c3ncccn3)n2)cn1,69.79%
4,CC(C)N(CCCNC(=O)C1CCOCC1)S(C)(=O)=O,18.14%
5,CCC1=NN2C(=N)C(=Cc3cccn3-c3ccc(Cl)cc3)C(=O)N=C2S1,-3.11%
6,CC(C)C(c1cccnc1)N(C)C(=O)Cc1c(F)cccc1F (configuration not stated),54.29%
7,Cc1ccc(C(=O)N2CCC(Oc3ccc(C)c(C)c3)CC2)c(=O)[nH]1,-37.2%
8,CC(C)NC(=O)c1nnn(-c2cccc(C(F)(F)F)c2)c1N,50.54%
9,Cc1nc(CCN)cc(N2CCC(O)(c3ccc(Cl)cc3)CC2)n1,11.38%
10,CC(=O)N1N=C(c2ccccc2)OC1C(=O)NCCC1=CCCCC1 (configuration not stated),85.54%
11,Cn1nc(C2CC2)c2c1NC(=O)CC2c1ccc(CN2CCCCC2)s1 (configuration not stated),22.63%
12,Cc1csc(C(Cc2ccsc2)NC(=O)CN(C)Cc2cccnc2)n1 (configuration not stated),55.29%
13,CNC(=O)c1ccc(C(=O)N2CCCC(n3cc(C)cn3)C2)cn1 (configuration not stated),16.64%
14,CN(C)CCNC(=O)c1noc2c1CN(C(=O)N(C)C)CC2,59.76%
15,CN(Cc1ccsc1)C(=O)c1ccc(C2CCCO2)s1 (configuration not stated),-15.11%
16,Cc1ccc(NC(=O)c2ccc(=O)n(CC(=O)Nc3nccs3)n2)cc1,-20.78%
17,COc1ccc(NC(=O)CCC2CCCN(S(=O)(=O)C3CC3)C2)cc1Cl (configuration not stated),13.99%
18,Cc1ccc2nc(C)c(C)c(C(=O)NCCCn3ccnn3)c2c1,56.21%
19,Cc1cccnc1CC(C)Nc1nc(N)nc2c1CCNC2 (configuration not stated),22.63%
20,O=C(NCCCOCC1CC1)Nc1cccnc1N1CCOCC1,61.57%
